PubChem BioAssay (EPA / NIEHS)
More than one record can exist for a structure, and the calls need not agree. Activity calls are given as the source filed them. How the source made its calls: active means hit-call score of the fitted dose curve at least 0.9, where 1 is the maximum; inactive means score below 0.9.

Experiments:
Conditions in all cases: mRNA level, 48 h; actives raise or lower the signal
[1] = read-out: MicroRNA 122 (MIR122), gene 406906; assay: LTEA_HepaRG_MIR122: Life Technologies and Expression Analysis (LTEA) Assay for MicroRNA 122 (MIR122) using HepaRG (AID 2283516); further: the transcript read is the microRNA miR-122
In short: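 Human liver HepaRG cultures receive test chemicals for 48 h at eight half-log concentrations from 100 uM. Expression is quantified by qRT-PCR with ACTB/GAPDH/POLR2A normalization and fitted bidirectionally against 0.5% DMSO.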

[2] = read-out: matrix metalloproteinase-10 (MMP10), MMP10 (gene 4319); assay: LTEA_HepaRG_MMP10: Life Technologies and Expression Analysis (LTEA) Assay for matrix metalloproteinase-10 (MMP10) using HepaRG (AID 2283517)
In short: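 In differentiated HepaRG cultures kept in 0.5% DMSO, test chemicals act for 48 h over an eight-point range with a top dose of 100 uM. Expression is then quantified by TaqMan RT-PCR against ACTB, GAPDH and POLR2A.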

MYC, MYC (gene 4609) = assay: LTEA_HepaRG_MYC: Life Technologies and Expression Analysis (LTEA) Assay for MYC using HepaRG (AID 2283518)
In short: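 Differentiated HepaRG cells exposed 48 h in serum-free induction medium to 8 concentrations (top 100 uM, half-log steps; 0.5% DMSO), duplicate. MYC mRNA measured by Fluidigm qRT-PCR, normalized to ACTB, GAPDH, POLR2A; bidirectional fit versus DMSO.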

[3] = read-out: matrix metalloproteinase-3 (MMP3), MMP3 (gene 4314); assay: LTEA_HepaRG_MMP3: Life Technologies and Expression Analysis (LTEA) Assay for matrix metalloproteinase-3 (MMP3) using HepaRG (AID 2283519)
In short: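 Human liver HepaRG cultures received chemicals (top concentration 100 uM, 0.5% DMSO) for 48 h in duplicate. MMP3 mRNA induction or loss was then assessed via TaqMan qRT-PCR with housekeeping-gene normalisation.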

[4] = read-out: Paternally Expressed 10 (PEG10), PEG10 (gene 23089); assay: LTEA_HepaRG_PEG10: Life Technologies and Expression Analysis (LTEA) Assay for Paternally Expressed 10 (PEG10) using HepaRG (AID 2283520);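 on AC50: PEG10 transcript by qRT-PCR normalised to ACTB GAPDH and POLR2A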
In short: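 Human HepaRG cultures are dosed for 48 h across an eight-point half-log series starting at 100 uM, with 0.5% DMSO as vehicle and baseline. Gain or loss of PEG10 transcript is measured by qRT-PCR and fitted in both directions.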

[5] = read-out: Protein phosphatase 2A (PPP2R4), PTPA (gene 5524); assay: LTEA_HepaRG_PPP2R4: Life Technologies and Expression Analysis (LTEA) Assay for Protein phosphatase 2A (PPP2R4) using HepaRG (AID 2283522)
In short: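 Cells were plated, cultured 48 h, switched to serum-free induction medium, then dosed for 48 h (8 points, max 100 uM, 0.5% DMSO). RNA was isolated and PPP2R4 expression measured by TaqMan qRT-PCR.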

[6] = read-out: Phosphatase and tensin (PTEN), PTEN (gene 5728); assay: LTEA_HepaRG_PTEN: Life Technologies and Expression Analysis (LTEA) Assay for Phosphatase and tensin (PTEN) using HepaRG (AID 2283523)
In short: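 Expression of PTEN is quantified in the human liver line HepaRG following two days of dosing (top concentration 100 uM, half-log dilutions, 0.5% DMSO). Values derive from bidirectional curve fitting relative to DMSO controls.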

[7] = read-out: solute carrier (SLC22A1), SLC22A1 (gene 6580); assay: LTEA_HepaRG_SLC22A1: Life Technologies and Expression Analysis (LTEA) Assay for solute carrier (SLC22A1) using HepaRG (AID 2283524)
In short: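 Transcript induction or suppression of SLC22A1 in human HepaRG cultures is scored after 48 h chemical treatment, with DMSO (0.5%) as baseline for bidirectional fitting. Concentrations span eight half-log points topping at 100 uM.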

[8] = read-out: Pyruvate Dehydrogenase Kinase 4 (PDK4), PDK4 (gene 5166); assay: LTEA_HepaRG_PDK4: Life Technologies and Expression Analysis (LTEA) Assay for Pyruvate Dehydrogenase Kinase 4 (PDK4) using HepaRG (AID 2283525)
In short: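 Eight-point, half-log concentration series (max 100 uM, 0.5% DMSO) applied to differentiated HepaRG cells for 48 h in duplicate. Endpoint: PDK4 mRNA induction or repression by qRT-PCR against DMSO baseline.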

[9] = read-out: Nuclear factor NF-kappa-B p105 subunit (Homo sapiens) (UniProt P19838); assay: LTEA_HepaRG_NFKB1: Life Technologies and Expression Analysis (LTEA) Assay for Nuclear Factor Kappa B Subunit 1 (NFKB1) using HepaRG (AID 2283521)
In short: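 Differentiated human HepaRG cells were exposed for 48 h in serum-free induction medium to eight concentrations (top 100 uM, half-log steps, 0.5% DMSO), in duplicate. NFKB1 mRNA was measured by TaqMan qRT-PCR, normalized to ACTB/GAPDH/POLR2A, and fitted bidirectionally against DMSO.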

Measured: AC50

Sequence of Nuclear factor NF-kappa-B p105 subunit (Homo sapiens) (P19838 whole entry, looked up): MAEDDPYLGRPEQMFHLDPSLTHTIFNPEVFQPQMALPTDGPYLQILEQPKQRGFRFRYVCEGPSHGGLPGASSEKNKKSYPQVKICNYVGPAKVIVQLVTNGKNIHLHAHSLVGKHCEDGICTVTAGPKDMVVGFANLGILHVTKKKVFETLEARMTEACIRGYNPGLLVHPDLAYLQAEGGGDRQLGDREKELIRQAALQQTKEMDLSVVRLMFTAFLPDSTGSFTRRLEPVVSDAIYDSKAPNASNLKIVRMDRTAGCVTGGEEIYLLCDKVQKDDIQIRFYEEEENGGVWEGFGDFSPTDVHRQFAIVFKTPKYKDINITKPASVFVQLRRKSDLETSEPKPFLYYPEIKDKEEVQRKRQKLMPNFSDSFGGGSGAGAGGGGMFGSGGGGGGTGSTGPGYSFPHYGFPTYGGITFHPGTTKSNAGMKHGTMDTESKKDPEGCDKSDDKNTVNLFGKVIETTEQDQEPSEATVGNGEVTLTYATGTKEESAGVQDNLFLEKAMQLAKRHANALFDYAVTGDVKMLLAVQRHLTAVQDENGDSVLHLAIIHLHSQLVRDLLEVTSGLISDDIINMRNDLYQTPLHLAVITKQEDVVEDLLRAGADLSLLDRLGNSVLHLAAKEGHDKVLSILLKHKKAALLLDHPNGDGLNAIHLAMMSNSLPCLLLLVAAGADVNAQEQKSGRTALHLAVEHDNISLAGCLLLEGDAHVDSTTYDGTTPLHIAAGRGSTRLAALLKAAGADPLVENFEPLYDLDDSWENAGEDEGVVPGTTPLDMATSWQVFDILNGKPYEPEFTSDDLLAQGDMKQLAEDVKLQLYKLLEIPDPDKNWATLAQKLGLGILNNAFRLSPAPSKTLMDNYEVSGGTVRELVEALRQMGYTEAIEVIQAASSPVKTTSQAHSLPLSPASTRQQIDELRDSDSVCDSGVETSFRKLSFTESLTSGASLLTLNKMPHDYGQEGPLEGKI

CCNc1nc(Cl)nc(NCC)n1
not listed: [9]
inactive: all other assays above

C#CCOS(=O)OC1CCCCC1Oc1ccc(C(C)(C)C)cc1 (configuration not stated)
active: [1] 28.2 µM | [2] 22.5 µM | MYC, MYC (gene 4609) 22.8 µM | [4] 24.2 µM | [5] 29.8 µM | [6] 30.7 µM | [7] 20.7 µM | [8] 50 µM
inactive: [3] | [9]

CC(C)(C)c1ccc(CSc2cnn(C(C)(C)C)c(=O)c2Cl)cc1
active: [1] 22.8 µM | [2] 18.1 µM | MYC, MYC (gene 4609) 2.84 µM | [4] 1.01 µM | [5] 1.84 µM | [7] 2.71 µM | [8] 9.92 µM
inactive: [3] | [6]

Cc1ccc(-c2c(Cl)nc(C#N)n2S(=O)(=O)N(C)C)cc1
inactive: [2] | [3]
active: [1] 10.2 µM | MYC, MYC (gene 4609) 13.1 µM | [4] 7.7 µM | [9] 50 µM | [5] 32.2 µM | [6] 16.8 µM | [7] 50 µM | [8] 50 µM

Oc1ccccc1-c1ccccc1
not listed: [9]
inactive: all other assays above

CC(C)Oc1cc(-n2nc(C(C)(C)C)oc2=O)c(Cl)cc1Cl
active: [1] 50 µM | MYC, MYC (gene 4609) 89.1 µM | [4] 5.57 µM | [7] 42.8 µM | [8] 11.6 µM
inactive: all other assays above

CC1COC(Cn2cncn2)(c2ccc(Oc3ccc(Cl)cc3)cc2Cl)O1 (configuration not stated)
inactive: [8]
active: [1] 12.6 µM | [2] 30.8 µM | MYC, MYC (gene 4609) 23.9 µM | [3] 31.7 µM | [4] 59.1 µM | [5] 80.6 µM | [6] 78.5 µM | [7] 9.15 µM

O=C(O)c1nc(Cl)ccc1Cl
inactive: [1] | [2] | MYC, MYC (gene 4609) | [3] | [4] | [5] | [6] | [7] | [8]
active: [8] 50 µM

COC(=O)N(OC)c1ccccc1COc1ccn(-c2ccc(Cl)cc2)n1
active: [1] 76.1 µM | [2] 78.1 µM | [3] 26.5 µM | [4] 17 µM | [6] 78.5 µM | [7] 58.7 µM | [8] 11.3 µM
inactive: MYC, MYC (gene 4609) | [5]

CCOP(=S)(OCC)SCn1c(=O)oc2cc(Cl)ccc21
not listed: [9]
inactive: all other assays above

COc1cnc(OC)n2nc(NS(=O)(=O)c3c(OCC(F)F)cccc3C(F)(F)F)nc12
not listed: [9]
inactive: all other assays above

Fc1ccc(Oc2ccnc3cc(Cl)cc(Cl)c23)cc1
active: [4] 33.5 µM | [7] 97.8 µM | [8] 50 µM
not listed: [9]
inactive: all other assays above

CCc1nn(C)c(C(=O)NCc2ccc(C(C)(C)C)cc2)c1Cl
inactive: [3] | [9] | [5]
active: [1] 1.85 µM | [2] 26.5 µM | MYC, MYC (gene 4609) 5.39 µM | [4] 0.484 µM | [6] 50 µM | [7] 4.52 µM | [8] 0.723 µM

CCON=C(CC)C1=C(O)CC(c2c(C)cc(C)cc2C)CC1=O (configuration not stated)
inactive: all assays above
